Here are results for 14 molecules from PubChem BioAssay.

The nature of test [1]: A549 cell viability effects, profiling panel, calcein-AM fluorescence, 48 h, basal (AID 1162). Particulars: higher = more signal.
A short description of test [2]: adipocyte viability effects, profiling panel, cell-based, 3T3-L1 adipocytes, calcein-AM fluorescence, 48 h, basal (AID 1163). To be noted: 3T3-L1 adipocytes viability, higher = more signal.
Test [3] in a line: HepG2 cell viability effects, profiling panel, calcein-AM fluorescence, 48 h, basal (AID 1164). Particulars: higher = more signal.
Test [4] in a line: MM1S cell viability effects, profiling panel, calcein-AM fluorescence, 48 h, basal (AID 1165).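 Also: viability of MM1S multiple myeloma cells under basal unstimulated conditions.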 Particulars: higher = more signal.
Test [5] can be described thus: basal RPMI8226 viability, no added stimulus, profiling panel, cell-based, calcein-AM fluorescence, 48 h, PK04 Diversity Set (AID 1166).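 Also: cells grown under basal conditions without added stimulus.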 Particulars: RPMI8226 myeloma viability, higher = more signal.
A short description of test [6]: basal HepG2 mitochondrial membrane potential changes, profiling panel, cell-based, JC-1 fluorescence, 24 h, 100 nL compound (AID 1167). To be noted: higher = more signal.
Test [7] is described as follows: basal 3T3-L1 adipocyte mitochondrial potential changes, profiling panel, cell-based, JC-1 fluorescence, 3T3-L1 adipocytes, 24 h, 100 nL compound (AID 1168). Particulars: JC-1 mitochondrial fluorescence, higher = more signal, called active from +8 up or from −8 down.
Test [8] in a line: basal RPMI8226 mitochondrial membrane potential changes, profiling panel, cell-based, JC-1 fluorescence, 24 h, 100 nL compound (AID 1169). To be noted: RPMI8226 myeloma, JC-1 mitochondrial potential fluorescence, higher = more signal.
A short description of test [9]: basal MM1S mitochondrial membrane potential changes, profiling panel, cell-based, JC-1 fluorescence, 24 h, 100 nL compound (AID 1170). To be noted: higher = more signal.
Test [10] can be described thus: A549 lung cancer cell viability effects, profiling panel, resazurin fluorescence, 24 h, PK04 Diversity Set (AID 1171). Particulars: higher = more signal, called active from +8 up or from −8 down. On the technique in general: Resazurin is reduced to fluorescent resorufin, in cell work by metabolically active cells.

The source made the active and inactive calls.
Also: test concentration not given here.

In the case of `CN1C2C=C(c3ccc(CO)cc3)C(C3C(=O)N(C(N)=O)C(=O)C32)C1c1cccs1` (stereo not given), the z-score is 0.555 in test [1]; 1.64 in [2]; -0.542 in [3]; 0.31 in test [4]; 1.07 in test [5]; 0.171 in test [6]. Further, the z-score was 0.497 (inactive) in [7], -0.21 in test [8], 0.491 in [9] and 0.567 (inactive) in [10].
With `COc1cccc([C@@H]2[C@@H](C)CC[C@H]3C(=O)N4[C@H](c5cccc(OC)c5)[C@@H](C)CC[C@H]4C(=O)N23)c1`, the z-score was 2.04 in test [1]; 0.512 in test [2]; 0.761 in [3]; 0.656 in test [4]; 1.34 in test [5]; 1.51 in test [6]. The z-score is 0.891 (inactive) in test [7], -0.395 in test [8], 1.13 in [9] and 1.51 (inactive) in [10].
Regarding `C[C@@H]1NC(=O)[C@H](Cc2ccccc2)NC(=O)[C@@]23C(=O)N[C@@H](Cc4ccccc4)C2[C@H](C)[C@@]2(C)O[C@H]2C3/C=C/C/C=C\CNC1=O` (stereo not given in full), the z-score in test [1] was -0.0598; in test [2] it was 0.523; in [3] it was -0.706; in test [4], 0.0254; in test [5], -1.65; in [6] it was -0.971. Further, the z-score in test [7] is -0.206 (inactive); in test [8], 0.814; in test [9], 0.546; in test [10], -0.207 (inactive).
Turning to `O=C(N1CCCCC1)[C@@]1(CCS(=O)(=O)c2ccccc2)N=C(c2ccc(OCCCO)cc2)O[C@H]1c1ccccc1`, the z-score is -1.35 in test [1]; 1 in test [2]; -1.12 in [3]; -2.25 in test [4]; -3.55 in test [5]; 2 in test [6]. Moreover, the z-score in [7] is -0.751 (inactive); in test [8], -0.72; in test [9] it was -2.09; in test [10], -0.908 (inactive).
Regarding `C=C(CCCC)/C(=C/C[C@H](OC(=O)c1ccncc1)c1cccc(OCCO)c1)c1cc(C(=O)OC)ccc1OC`, the z-score in test [1] was 0.215; in [2] it was 2.52; in test [3], 0.0827; in test [4], -1.78; in test [5], -1.93; in [6], 4.13. Moreover, the z-score in test [7] was -0.174 (inactive); in test [8], -0.337; in [9], -0.342; in test [10] it was 2.6 (inactive).
Consider `CC(C)N1CC=CC23O[C@@H]4/C=C\CCCOC(=O)C4[C@H]2C(=O)N(CCO)[C@@H]3C1=O` (stereo not given in full), for which the z-score in test [1] was 1.63; in test [2], 0.472; in test [3], 0.499; in test [4] it was 1.37; in test [5] it was 0.629; in test [6], 1.42. In addition, the z-score was 2.1 (inactive) in test [7], -0.442 in test [8], 0.776 in test [9] and 1.39 (inactive) in [10].
In the case of `CC(=O)NCCCC[C@@H]1NC(=O)[C@@H]2C[C@H](C(=O)NCCCCCNC(=O)CS)[C@H](c3ccc(O)cc3)N2C1=O`, the z-score in test [1] was 1.69; in test [2], 0.349; in test [3] it was -0.0748; in test [4] it was 0.372; in test [5] it was 1.33; in test [6], 1.36. Further, the z-score in test [7] was 0.985 (inactive); in test [8], -0.418; in test [9] it was -0.559; in test [10], 1.46 (inactive).
`CCC1=C2CN(Cc3ccccc3Br)[C@@H]([C@@H](O)Cc3ccccc3)C2C=CCC1` (stereo not given in full): the z-score in test [1] was 0.596; in test [2], 2.48; in test [3] it was 0.155; in [4], -3.24; in test [5] it was -3.99; in test [6], 1.42. In addition, the z-score was -0.473 (inactive) in test [7], -0.981 in [8], -2.18 in [9] and 1.07 (inactive) in test [10].
Regarding `C[C@H]1COC(=O)[C@H](Cc2ccccc2)NC(=O)[C@@H](C)COC(=O)[C@H](Cc2ccccc2)NC1=O`, the z-score in [1] was -0.429; in test [2], 1.27; in test [3], 0.0613; in test [4], 0.244; in test [5], 1.03; in test [6], 0.827. Moreover, the z-score in test [7] is 0.382 (inactive); in test [8] it was -0.405; in [9] it was 0.0881; in [10], 0.512 (inactive).
Take `CO[C@H]1COC(=O)[C@H](Cc2ccccc2)NC(=O)CC=C[C@@H](C)[C@H](OC)COC(=O)CC=C[C@@H]1C`: the z-score in test [1] is -0.0862; in test [2], -0.557; in test [3], 0.5; in test [4], 0.214; in test [5], 1.71; in test [6] it was 0.00562. Moreover, the z-score is 0.954 (inactive) in test [7], -0.791 in [8], 0.411 in test [9] and 0.174 (inactive) in test [10].
Consider `CCOC(=O)C1=CC[C@@H](c2ccccc2)N(S(=O)(=O)c2ccc(C)cc2)[C@H]1C`, for which the z-score in test [1] was -1.54; in test [2] it was -0.956; in test [3], -1.21; in test [4] it was -1.6; in test [5] it was -1.77; in [6] it was 3.96. The z-score in [7] was 0.775 (inactive); in [8], -0.198; in test [9] it was -1.22; in test [10] it was 0.0723 (inactive).
Consider `Cc1ccc(S[C@]2(C(=O)O)CC(=O)N(Cc3cc(C(F)(F)F)cc(C(F)(F)F)c3)[C@@H]2c2ccc(CO)cc2I)cc1`, for which the z-score in test [1] is 0.673; in test [2] it was 0.429; in [3] it was 0.324; in test [4], -3; in test [5] it was -2.22; in test [6] it was -0.338. Further, the z-score is -0.459 (inactive) in test [7], -0.325 in test [8], -1.36 in test [9] and 0.288 (inactive) in test [10].
`O=C1C2C=CC(C(O)c3ccccc3)N(n3cnnc3)C2C(=O)N1Cc1ccccc1` (stereo not given): the z-score is 0.668 in test [1]; -0.0533 in test [2]; 0.765 in [3]; 0.2 in [4]; -1.68 in test [5]; 0.323 in test [6]. The z-score in test [7] is 0.129 (inactive); in test [8], -0.605; in [9], 0.474; in test [10] it was -1.05 (inactive).
For `COc1ccc(C(O)C2C=CC3C(=O)N(C)C(=O)C3N2N2CCCCC2)cc1OCc1ccccc1` (stereo not given), the z-score in test [1] was 0.138; in [2], -0.393; in test [3], -0.888; in [4], -0.25; in [5], 0.0629; in [6] it was -1.8. Besides, the z-score in [7] was -0.693 (inactive); in test [8] it was -0.813; in [9] it was 0.536; in test [10] it was 2.31 (inactive).
